The source of these data is PubChem BioAssay AID1224853 (National Center for Advancing Translational Sciences (NCATS), 2016).

Results filed as inconclusive are left out. A number with no mark means an inactive call. Active and inactive are the calls of the source. Calls follow the shape of the dose curve; as a rule, active = well fitted inhibition curve with a large enough effect; inconclusive = small, poorly fitted or top-dose-only effect; inactive = no such curve, though single readings can be large or run the other way.

The nature of the assay: Confirmation assay for measurement of the activity of small molecule inhibitors on Zika virus induced Caspase-3 activity in human astrocytoma cells. The conditions noted are these: SNB-19 ZIKV-induced caspase-3/7, luminescence, 6 h; series mostly up to 46.1 µM; activity change, negative = inhibition: at the top concentration. The source says:
National Center for Advancing Translational Sciences [NCATS] Johns Hopkins University School of Medicine Florida State University Assay Overview: Increase in the Caspase-3 activity indicates an activation of apoptosis cell death pathway caused by Zika virus infection in certain types of neuronal cells including human neural progenitor cells (hNPCs), astrocytes, and astrocytoma cell line (SNB-19). This cell-based caspase-3 activity assay measures the increased caspase-3 activity in the astrocytoma cell line (SNB-19) after a 6-hour Zika virus infection with a luminescence readout. A decrease in the luminescence signal in this assay by small molecule treatment indicates an inhibitory effect of that small molecule on the Zika virus induced caspase-3 activity that may correlate with its effect on reduction of Zika virus caused cell death.
Assay Protocol Summary: The medium for SNB-19 cells is composed of RPMI 1640 (ATCC, Cat.# 30-2001), 10% fetal bovine serum (FBS) (GE healthcare Life Sciences, Cat.# SH30071.03), and 1% Pen/Strep (Gibco, Cat.# 15140-122). A Caspase-Glo 3/7 assay kit (catalog number G8092; Promega, Madison, WI) was used to detect caspase-3 activity induced by Zika virus infection in human cells. The reagent mixture was reconstituted as described in the protocol from the manufacturer. Polystyrene tissue culture treated and PDL coated white plates were obtained from Greiner Bio-One (Monroe, NC). Cells were seeded in 384- or 1536-well assay plates and cultured at 37 C with 5% CO2 for 16 to 20 hours. The typical cell seeding density in the 1536-well plate assay is 250 cells/well in 3ul medium for SNB-19 cells in tissue culture treated plates. Compounds were added to cells and incubated for one hour before addition of ZIKV solution to cells (2 FFU/cell). After incubation at 37 C with 5% CO2 for 6 hours, the reagent mixture of Caspase-Glo 3/7 assay kit was added to each well, followed by incubation at room temperature for 30 minutes. The luminescence intensity of the assay plates was measured using a ViewLux plate reader (PerkinElmer). Data were normalized by using the cell-containing wells without ZIKV as a negative control (0% induction of caspase 3/7 activity) and wells containing ZIKV infected cells (Caspase-3 activity induced) as a positive control (100% induction of caspase 3 activity). The percentage inhibitions of the increased Caspase-3 activity by small molecule inhibitors were then calculated.
`CCCCCCCC/C=C/C(=O)O`: the “activity change, negative = inhibition” value was -2.36%.
As to `O=C(Nc1ccc(C(=O)O)c(O)c1)c1ccccc1`, the Potency was 6.15 µM (active).
For `CCCC(=O)OC[C@@H](OC(=O)CCC)[C@@H](OC(=O)CCC)[C@H](Cn1c2nc(=O)[nH]c(=O)c-2nc2cc(C)c(C)cc21)OC(=O)CCC`, the “activity change, negative = inhibition” value was -15.1%.
On to `NC1CCC(Nc2nc(Nc3ccc(C(=O)N4CCCCC4)cc3)c3ncn(-c4cccc(F)c4)c3n2)CC1` (stereo not given), for which the “activity change, negative = inhibition” value is 99.3%.
On the same count and under the same terms, for `COc1cc2nc(-c3ccc(N4CCN(C)CC4)cc3)nc(NCCN3CCOCC3)c2cc1OC` the value was -20.6%.
Consider `COc1ccc(-c2coc3cc(O)ccc3c2=O)cc1`, for which the Potency is 15.5 µM (active).
Turning to `O=C(O)c1ccccc1NCCc1ccccc1`, the “activity change, negative = inhibition” value is -28.5%.
With `Cc1nc(N)sc1-c1ccnc(Nc2ccc(N3CCOCC3)cc2)n1`, the “activity change, negative = inhibition” value was -13.1%.
Turning to `Oc1cc(O)cc(/C=C/c2ccc(O)c(O)c2)c1`, the Potency is 6.15 µM (active).
Same read-out and setting: under `Cc1nc(-c2ccc(OCC(C)C)c(C#N)c2)sc1C(=O)O` stands 2.45 µM (active); under `O=C(C=CC=Cc1ccc2c(c1)OCO2)N1CCCCC1`, 19.5 µM (active).
On to `O=C(CS)Nc1ccccc1`, for which the “activity change, negative = inhibition” value was 11.3%.
The same measure, in the same setting: for `O[C@@H](COc1cccc2ncccc12)CN1CCN(C2c3ccccc3[C@@H]3[C@H](c4ccccc42)C3(F)F)CC1` (stereo not given in full) the value was -9.17%.
Take `O=C(Oc1ccccc1)c1cccc(C(=O)Oc2ccccc2)c1`: the Potency is 4.47 µM (active).
Same read-out and setting: for `COCCn1c2c([n+](Cc3cnccn3)c1C)C(=O)c1ccccc1C2=O` the value was 4.89 µM (active); for `CC(C)Oc1ccc2c(=O)c(-c3ccccc3)coc2c1`, 12.3 µM (active).
Same read-out and setting: for `O=C1C[C@@H](c2ccc(O)cc2)Oc2cc(O)cc(O)c21` the value was 15.5 µM (active).
The same measure, in the same setting: under `O=C(Nc1ccc([N+](=O)[O-])cc1Cl)c1cc(Cl)ccc1O` stands 1.95 µM (active).
As for `Cc1[nH]c(C=C2C(=O)Nc3ccccc32)c(C)c1CCC(=O)O`, the “activity change, negative = inhibition” value is 0.798%.
The same measure, in the same setting: for `CC1(C)Cc2c(sc(NC(=S)NC(=O)c3ccccc3)c2C(=O)O)CO1` the value was -0.0994%.
As to `COc1cccc(-c2ccc(NC(=O)C3=C(C(=O)O)CCC3)c(F)c2)c1`, the Potency was 3.46 µM (active).
In the case of `CCN1CCC(n2cc(CNc3cc(Cl)c4ncc(C#N)c(Nc5ccc(F)c(Cl)c5)c4c3)nn2)CC1`, the “activity change, negative = inhibition” value is 1.61%.
With `Clc1ccccc1-c1nc(-c2ccncc2)no1`, the Potency is 7.74 µM (active).
As to `COc1cc(NC(C)CCCN)c2ncccc2c1` (stereo not given), the “activity change, negative = inhibition” value is 20.7%.
With `O=C(O)CCC(=O)c1ccc(-c2ccccc2)cc1`, the Potency was 24.5 µM (active).
Regarding `CCOC1OC(=O)C[C@H]1NC(=O)[C@@H]1CCCN1C(=O)[C@@H](NC(=O)c1ccc(N)c(Cl)c1)C(C)(C)C` (stereo not given in full), the “activity change, negative = inhibition” value was -20.4%.
The same measure, in the same setting: for `CN(C)c1ccc2cc(C(=O)N[C@@H](CCCN=C(N)CCl)C(=O)NCc3ccccc3)ccc2c1` the value was -11.2%; for `Cc1c(N)c(=O)n(-c2ccccc2)n1C`, 0.521%; for `C[C@@H](O[C@H]1OCCN(Cc2n[nH]c(=O)[nH]2)[C@@H]1c1ccc(F)cc1)c1cc(C(F)(F)F)cc(C(F)(F)F)c1`, 116%.
Take `COc1ccc(-c2cc(=O)c3c(O)cc(O)cc3o2)cc1O`: the Potency is 13.8 µM (active).
With `C[C@H](NC(=O)C(=O)Nc1ccccc1C(C)(C)C)C(=O)N[C@@H](CC(=O)O)C(=O)COc1c(F)c(F)cc(F)c1F`, the Potency is 0.615 µM (active).
Same read-out and setting: under `O=C(OCc1ccccc1)c1ccc(O)cc1` stands 19.5 µM (active).
In the case of `CNC1[C@H](O)C(O[C@@H]2C(O)C(O[C@H]3O[C@H]([C@@H](C)NC)CC[C@H]3N)[C@@H](N)C[C@H]2N)OC[C@]1(C)O` (stereo not given in full), the “activity change, negative = inhibition” value was 16.6%.
As to `C/C(=N\O)c1ccc(OCC(=O)N2CCCCC2)cc1`, the Potency is 8.69 µM (active).
`CCC(C(=O)O)c1ccc(N2Cc3ccccc3C2=O)cc1` (stereo not given): the Potency was 6.9 µM (active).
Regarding `C=C1C(=O)[C@@]23C(CC[C@@H]1[C@H]2O)[C@@]12CO[C@]3(O)[C@@H](O)[C@@H]1C(C)(C)CC[C@@H]2O` (stereo not given in full), the “activity change, negative = inhibition” value is 30.6%.
Take `Cc1ccc(O)c(N=Nc2ccccc2)n1`: the Potency is 5.48 µM (active).
Regarding `CO[C@H]1C(=O)[C@]2(C)[C@@H](OC)C[C@H]3OC[C@@]3(OC(C)=O)[C@H]2[C@H](OC(=O)c2ccccc2)[C@]2(O)C[C@H](OC(=O)[C@H](O)[C@@H](NC(=O)OC(C)(C)C)c3ccccc3)C(C)=C1C2(C)C`, the “activity change, negative = inhibition” value was 15.9%.
`O=c1c2ccccc2nc2n1CCc1c-2[nH]c2ccccc12`: the Potency is 4.89 µM (active).
Take `CN(C)c1ccc(C(=C2C=CC(=[N+](C)C)C=C2)c2ccccc2)cc1`: the “activity change, negative = inhibition” value was -25.3%.
